Data as given in PubChem BioAssay (NCATS).
Several values for one entry are separate records, joined by “and”; a condition that tells them apart may be missing. Equal values may be shown once. Inconclusive results are not listed. A call without a number means that no potency is given here. Activity calls are given as the source filed them. Calls follow the shape of the dose curve; as a rule, active = well fitted inhibition curve with a large enough effect; inconclusive = small, poorly fitted or top-dose-only effect; inactive = flat fitted curve, though single readings scatter.

test system: Zika virus NS2B-NS3 protease; assay: Primary screen GU AMC qHTS for Zika virus inhibitors (AID 1347154); details: Zika NS2B-NS3 unlinked protease, AMC fluorogenic substrate; series mostly up to 54.1 µM; also: nearly all actives have a fitted effect of over 70% in size
In short: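 Unlinked Zika NS2B hydrophilic domain/NS3 protease domain noncovalent complex (25 nM final) in 10 mM Tris-HCl pH 8.0, 0.01% Tween 20, with AMC peptide substrate. Fluorescence (ex 340, em 450 nm) change over 15 min, room temperature; percent inhibition fitted to 4-parameter Hill equation.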
Potency is read from the fitted curve at half-maximal effect.

Compound	Potency
CC(C)OC(=O)C(C(=O)OC(C)C)=C1SC=CS1	inactive
CC(=O)Oc1ccccc1C(=O)Nc1ncc([N+](=O)[O-])s1	inactive
CC(=O)[C@H]1CC[C@H]2[C@@H]3CC=C4C[C@@H](O)CC[C@]4(C)[C@H]3CC[C@]12C	inactive
COc1cnc(NS(=O)(=O)c2ccc(N)cc2)nc1	inactive
Cc1oc(=O)oc1CN1CCN(c2cc3c(cc2F)c(=O)c(C(=O)O)c2n3C(C)S2)CC1 (configuration not stated)	inactive
NC(N)=NC(N)=NCCc1ccccc1	inactive
CC(C)Cn1cnc2c(N)nc3ccccc3c21	inactive
NC(=O)N1c2ccccc2CC(=O)c2ccccc21	inactive
COc1cc(NS(=O)(=O)c2ccc(N)cc2)nc(OC)n1	inactive
Cc1ccnc2c1NC(=O)c1cccnc1N2C1CC1	inactive
NS(=O)(=O)c1cc2c(cc1Cl)NC(C(Cl)Cl)NS2(=O)=O (configuration not stated)	inactive
CC1=CC(=O)c2ccccc2C1=O	inactive
C[C@@H]1CN(c2c(F)c(N)c3c(=O)c(C(=O)O)cn(C4CC4)c3c2F)C[C@H](C)N1	inactive
O=C(O)CCn1c2c(c3ccccc31)C[C@H](NS(=O)(=O)c1ccc(F)cc1)CC2	inactive
Cn1c(=O)c2c(ncn2CC(O)CO)n(C)c1=O (configuration not stated)	inactive
O=c1oc2c(O)c(O)cc3c(=O)oc4c(O)c(O)cc1c4c23	496 nM (active) and 1.92 µM (active)
CN(Cc1cc(Br)cc(Br)c1N)C1CCCCC1	inactive
Clc1ccccc1CN1CCc2sccc2C1	inactive
COc1ccccc1OCC(O)COC(N)=O (configuration not stated)	inactive

Compound	Potency
CCCCCCNC(=O)n1cc(F)c(=O)[nH]c1=O	inactive
Cc1nnc(NS(=O)(=O)c2ccc(N)cc2)s1	inactive
CCc1cc(C(N)=S)ccn1	inactive
NC(=O)c1cccc(N)c1	inactive
NNC(=O)c1ccncc1	inactive
O=c1cc(O)c(Cl)c[nH]1	inactive
COc1cccc(N(C)C(=S)Oc2ccc3c(c2)CCCC3)n1	inactive
CCCc1cc(C(N)=S)ccn1	inactive
Cc1cccc(Nc2ccncc2S(=O)(=O)NC(=O)NC(C)C)c1	inactive
CN1CCN(c2c(F)cc3c(=O)c(C(=O)O)cn4c3c2OCN4C)CC1	inactive
CC[C@H](NC(C)C)[C@H](O)c1ccc(O)c2[nH]c(=O)ccc12	inactive
C[C@]12C=CC(=O)C=C1CC[C@@H]1[C@@H]2C(=O)C[C@@]2(C)[C@H]1CC[C@]2(O)C(=O)CO	inactive
NCCCC(O)(P(=O)(O)O)P(=O)(O)O	inactive
CC(C)(C)NC(=O)[C@H]1CC[C@H]2[C@@H]3CC[C@H]4NC(=O)C=C[C@]4(C)[C@H]3CC[C@]12C	inactive
CC(C)OC(=O)OCOP(=O)(CO[C@H](C)Cn1cnc2c(N)ncnc21)OCOC(=O)OC(C)C	inactive
CC(=O)CC(c1ccccc1)c1c(O)c2ccccc2oc1=O (configuration not stated)	inactive
CCC(C)(C)c1ccc(CC(C)CN2C[C@@H](C)O[C@@H](C)C2)cc1 (some centres not stated)	inactive
CC1=NN(c2ccccc2)C(=O)C1	inactive
